According to PubChem BioAssay AID2284100 (EPA ToxCast):
Active and inactive are the calls of the source. The calls were made as follows: active = hit-call score of the fitted dose curve at least 0.9, where 1 is the maximum; inactive = score below 0.9.

target: human KDR (VEGFR2) Receptor Tyrosine Kinase, KDR (gene 3791) (UniProt P35968); assay: ERF_FR_ENZ_hKDR: Eurofins (ERF) Enzymatic Radiometric [Km ATP] KinaseProfiler LeadHunter Assay for human KDR (VEGFR2) Receptor Tyrosine Kinase
Description: ERF_FR_ENZ_hKDR is a biochemical, single-readout assay that uses extracted gene-proteins in a cell-free assay. Measurements were taken 1 hour after chemical dosing in a 96-well plate. See KDR (VEGFR2) Human RTK Kinase Enzymatic LANCE Assay [Km ATP], Cerep.ERF_FR_ENZ_hKDR is an assay component calculated from the ERF_FR_ENZ_hKDR assay. It is designed to measure enzyme activity using a type of enzyme reporter as detected by fluorescence intensity with LANCE technology.Data from the assay component ERF_FR_ENZ_hKDR was analyzed at the assay endpoint, ERF_FR_ENZ_hKDR, in the positive analysis fitting direction relative to DMSO as the negative control and baseline of activity. Using a type of enzyme reporter, loss-of-signal activity can be used to understand changes in enzymatic activity as they relate to gene KDR. To generalize the intended target to other relatable targets, this assay endpoint is annotated to the kinase intended target family, where the subfamily is receptor tyrosine kinase.
KDR (h) is incubated with 8 mM MOPS pH 7.0, 0.2 mM EDTA, 0.33 mg/mL myelin basic protein, 10 mM MgAcetate and [gamma-33P]-ATP (specific activity and concentration as required). The reaction is initiated by the addition of the Mg/ATP mix. After incubation for 40 minutes at room temperature, the reaction is stopped by the addition of phosphoric acid to a concentration of 0.5%. […]

human KDR (VEGFR2) Receptor Tyrosine Kinase, KDR (gene 3791), sequence (P35968 whole entry, looked up): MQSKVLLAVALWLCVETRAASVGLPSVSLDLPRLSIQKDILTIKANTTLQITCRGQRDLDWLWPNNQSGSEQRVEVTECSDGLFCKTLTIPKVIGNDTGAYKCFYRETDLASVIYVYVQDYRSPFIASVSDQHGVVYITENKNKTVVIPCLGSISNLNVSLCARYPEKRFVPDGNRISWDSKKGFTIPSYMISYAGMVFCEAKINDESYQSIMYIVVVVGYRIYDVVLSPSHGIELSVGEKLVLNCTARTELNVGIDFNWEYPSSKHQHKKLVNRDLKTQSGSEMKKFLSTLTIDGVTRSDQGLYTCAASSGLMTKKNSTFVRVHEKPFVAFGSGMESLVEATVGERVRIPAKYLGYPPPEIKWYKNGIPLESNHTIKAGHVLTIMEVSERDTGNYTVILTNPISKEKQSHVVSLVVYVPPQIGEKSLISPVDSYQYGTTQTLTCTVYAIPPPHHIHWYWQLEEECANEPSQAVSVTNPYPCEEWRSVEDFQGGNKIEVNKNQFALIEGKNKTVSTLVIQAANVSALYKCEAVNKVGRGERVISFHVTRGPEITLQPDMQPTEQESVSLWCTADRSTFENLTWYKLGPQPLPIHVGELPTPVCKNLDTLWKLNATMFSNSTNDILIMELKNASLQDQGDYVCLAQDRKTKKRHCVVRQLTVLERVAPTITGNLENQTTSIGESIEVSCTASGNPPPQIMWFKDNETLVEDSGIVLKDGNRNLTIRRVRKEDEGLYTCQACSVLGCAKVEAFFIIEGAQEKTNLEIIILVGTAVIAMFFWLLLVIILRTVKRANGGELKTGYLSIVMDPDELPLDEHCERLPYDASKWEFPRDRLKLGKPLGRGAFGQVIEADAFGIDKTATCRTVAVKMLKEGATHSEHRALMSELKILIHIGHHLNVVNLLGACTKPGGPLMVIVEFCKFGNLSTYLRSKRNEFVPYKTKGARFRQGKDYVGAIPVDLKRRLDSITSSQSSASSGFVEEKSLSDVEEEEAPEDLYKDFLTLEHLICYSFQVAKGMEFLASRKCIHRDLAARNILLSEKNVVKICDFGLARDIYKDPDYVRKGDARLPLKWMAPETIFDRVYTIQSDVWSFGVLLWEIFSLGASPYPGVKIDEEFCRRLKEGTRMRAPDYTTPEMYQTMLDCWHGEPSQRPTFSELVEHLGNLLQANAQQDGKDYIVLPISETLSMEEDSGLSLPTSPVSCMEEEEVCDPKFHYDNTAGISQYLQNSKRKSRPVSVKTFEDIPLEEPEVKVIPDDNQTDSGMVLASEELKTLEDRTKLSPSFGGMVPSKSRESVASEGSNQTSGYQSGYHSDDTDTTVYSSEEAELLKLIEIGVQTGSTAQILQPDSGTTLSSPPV

| SMILES | AC50 |
| --- | --- |
| O=C(/C=C/c1ccc(O)cc1)CC(=O)/C=C/c1ccc(O)cc1 | 2.39 µM (active) |
